Sampled rows, rich in hits. Any-hit rate of the full collection: about 3.1%.
ERAP1 inh – blocks human ERAP1 aminopeptidase activity | 340,000 tested, 0.15% active | inhibition, % at 10.7 µM | recombinant ERAP1, Leu-AMC fluorescence, 60 min | Q9NZ08;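 active = mean replicate inhibition of at least 30%, or all replicates individually reaching that 30% level; inactive = mean below 30% and not every replicate reaching it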;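 also: 0% = neutral control wells and 100% = L-leucinethiol positive control wells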
SIRT5 block – inhibitors of human sirtuin-5 desuccinylase; Q9NXA8; 330,000 tested, 1.1% active; inhibition, % at 15 µM; Purified SirT5, succinyl-peptide AMC, trypsin-coupled fluorescence; in the data active = inhibition above about 15%
Target sequence (Q9NXA8 whole entry, looked up): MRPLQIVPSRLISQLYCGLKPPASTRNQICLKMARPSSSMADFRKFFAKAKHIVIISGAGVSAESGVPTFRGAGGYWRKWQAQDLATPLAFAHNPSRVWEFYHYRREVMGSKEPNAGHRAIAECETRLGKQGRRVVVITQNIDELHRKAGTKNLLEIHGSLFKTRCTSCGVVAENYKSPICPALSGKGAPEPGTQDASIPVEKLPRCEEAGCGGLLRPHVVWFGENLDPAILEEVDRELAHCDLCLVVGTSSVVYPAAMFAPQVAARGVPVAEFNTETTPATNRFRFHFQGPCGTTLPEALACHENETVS
CASP6 VEID inh – inhibitors of human caspase-6; inhibition, % at 12.5 µM; 350,000 tested, 0.53% active; P55212; purified caspase-6, Z-VEID-R110 cleavage fluorescence; AID 686996;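 active = mean inhibition across replicates at least about 35%, with every replicate also reaching that limit, limit read from the data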;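 also: 0% = median of neutral control wells and 100% = no fluorescence left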
Target sequence (P55212 24-179 limits assumed): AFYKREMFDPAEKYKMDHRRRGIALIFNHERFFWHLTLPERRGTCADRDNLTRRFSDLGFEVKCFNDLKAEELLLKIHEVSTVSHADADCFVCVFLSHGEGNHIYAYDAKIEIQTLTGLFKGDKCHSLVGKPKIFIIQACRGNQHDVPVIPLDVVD
Target sequence (P55212 194-293 limits assumed): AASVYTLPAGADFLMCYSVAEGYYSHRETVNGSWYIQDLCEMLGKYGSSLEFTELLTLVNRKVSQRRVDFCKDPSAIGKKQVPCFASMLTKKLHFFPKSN
FGF22 binding – shifts melting point of recombinant human FGF22 | recombinant FGF22 thermal shift, SYPRO orange fluorescence; percent of sucrose octasulfate shift, DMSO zero | 340,000 tested, 1.5% active | activity (Tm shift, normalised), % at 9.99 µM;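 active = mean Tm shift, scaled 0 neutral to 100 positive control, at about 1.3% or above, every replicate too, limit read from the data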
* hit, by the source's call; ! = repeats disagree.

How did C[C@@H]1CN([C@H](C)CO)C(=O)c2cc(NC(=O)Nc3cccc4ccccc34)ccc2O[C@@H]1CN(C)Cc1ccc2c(c1)OCO2 do in these assays?
ERAP1 inh: -1.2; SIRT5 block: 15.1*; CASP6 VEID inh: 1.4

What do the screens show for `COc1cccc(NC(=O)N2CC(=O)N3[C@H](CO)[C@H](c4ccc(C#CCC5CCCC5)cc4)[C@@H]3C2)c1`?
ERAP1 inh: -2.2; SIRT5 block: 24.2*; CASP6 VEID inh: -0.7; FGF22 binding: -0.1

Results for O=C(C[C@@H]1C[C@H]2c3cc(NC(=O)NC4CCCC4)ccc3O[C@H]2[C@@H](CO)O1)NCc1ccccn1 ?
ERAP1 inh: 3.8; SIRT5 block: -5.6; CASP6 VEID inh: 1.4; FGF22 binding: -0.2

How did CCc1c(C)sc2nc3c(C(=O)N4CCOCC4)cc(C(=O)c4ccccc4O)cn3c(=O)c12 do in these assays?
ERAP1 inh: -0.5; SIRT5 block: 0.7; CASP6 VEID inh: 0.6; FGF22 binding: 43.3*

How did CCSc1ncc(Cl)c(C(=O)Nc2ccccc2C)n1 do in these assays?
ERAP1 inh: 0.3; SIRT5 block: 32.9*; CASP6 VEID inh: -1.7; FGF22 binding: -0.2

What do the screens show for `N/C(Cn1cncn1)=N\NC(=O)C(=O)Nc1cccc(C(F)(F)F)c1`?
ERAP1 inh: -2.9; SIRT5 block: -3.5; CASP6 VEID inh: -2.6; FGF22 binding: 43.1*

How did Cc1cc2nc(C3CCN(C(=S)NCC(C)C)CC3)[nH]c2cc1C do in these assays?
ERAP1 inh: -2.8; SIRT5 block: -0.8; CASP6 VEID inh: 0.3; FGF22 binding: 1.9*

How did CCCNC(=O)Nc1ccc2c(c1)C(=O)N(C)C[C@@H](OC)[C@H](C)CN(C(=O)C1CCC1)[C@H](C)CO2 do in these assays?
ERAP1 inh: -0.8; SIRT5 block: -0.5; CASP6 VEID inh: -1.3; FGF22 binding: 0.0

How did O=C(COc1ccccc1)Nc1ccc(CSc2ccccc2)cc1 do in these assays?
ERAP1 inh: 2.1; SIRT5 block: 0.7; CASP6 VEID inh: -1.2

What do the screens show for `Cc1ccn2c(=O)nc(SCC(=O)OCc3ccccc3)nc2c1`?
ERAP1 inh: -0.1; SIRT5 block: -1.7; CASP6 VEID inh: 0.3; FGF22 binding: -0.2

What do the screens show for `CC(=O)c1ccc(N(CC(=O)Nc2cc(C)on2)S(=O)(=O)c2ccc(C)cc2)cc1`?
ERAP1 inh: -1.6; SIRT5 block: 9.8; CASP6 VEID inh: 0.6; FGF22 binding: 43.1*

How did C[C@H]1CN([C@@H](C)CO)S(=O)(=O)c2ccc(-c3cncnc3)cc2O[C@H]1CN(C)C(=O)Cc1ccccc1 do in these assays?
ERAP1 inh: -3.6; SIRT5 block: -0.9; CASP6 VEID inh: 3.1; FGF22 binding: 0.0

What do the screens show for `Cc1ccc(NS(=O)(=O)c2cccc(C(=O)N3CCCC(C)C3)c2)cc1` (stereo not given)?
ERAP1 inh: 1.3; SIRT5 block: -1.0; CASP6 VEID inh: 0.7; FGF22 binding: -0.3

Results for COc1cc(NC(=O)COC(=O)CNC(=O)c2ccc(C)cc2)c(C)cc1[N+](=O)[O-] ?
ERAP1 inh: -0.3; SIRT5 block: 20.4*; CASP6 VEID inh: 1.7; FGF22 binding: 0.2

What do the screens show for `C[C@@H]1CN([C@H](C)CO)S(=O)(=O)c2ccc(C#Cc3ccc(F)cc3)cc2O[C@@H]1CN(C)C(=O)CN(C)C`?
ERAP1 inh: 1.4; SIRT5 block: 0.9; CASP6 VEID inh: -1.1; FGF22 binding: -0.6

How did Cc1cnc(N)nc1-c1ccccc1 do in these assays?
ERAP1 inh: 0.8; CASP6 VEID inh: -0.3; FGF22 binding: 43.2*

What do the screens show for `CCOC(=O)CSc1ccc(C(=O)NCCN2CCOCC2)cc1[N+](=O)[O-]`?
ERAP1 inh: -0.8; SIRT5 block: -2.4; CASP6 VEID inh: -0.2; FGF22 binding: -0.1

Results for Cc1nnsc1Sc1ccccc1 ?
ERAP1 inh: 1.6; SIRT5 block: -2.0; CASP6 VEID inh: -2.7; FGF22 binding: 43.2*

Results for CN(C)C(=O)[C@@H]1[C@@H](CO)[C@@H]2Cn3c(ccc(-c4ccccc4)c3=O)[C@@H]2N1Cc1ccccc1 ?
ERAP1 inh: -2.5; SIRT5 block: 23.4*; CASP6 VEID inh: 6.9; FGF22 binding: 0.0

Results for CC1CCc2nc3ccc(S(=O)(=O)N4CCC(C(=O)NCc5ccccc5Cl)CC4)cc3c(C(=O)O)c2C1 (stereo not given) ?
ERAP1 inh: -2.3; SIRT5 block: 2.6; CASP6 VEID inh: 44.8*; FGF22 binding: -0.1

How did CC(C)Cc1ccc(C(C)C(N)=Nc2ccc(O)cc2)cc1 (stereo not given) do in these assays?
ERAP1 inh: 4.3; SIRT5 block: 19.1*; CASP6 VEID inh: 0.2; FGF22 binding: 0.3

What do the screens show for `C[C@H](CO)N1C[C@H](C)[C@H](CN(C)C(=O)NC2CCCCC2)Oc2ccc(NC(=O)Nc3ccc4c(c3)OCO4)cc2C1=O`?
ERAP1 inh: 0.9; SIRT5 block: 7.4; CASP6 VEID inh: -1.3; FGF22 binding: 0.2

How did O=C(C[C@@H]1C[C@H]2c3cc(NC(=O)CC4CC4)ccc3O[C@H]2[C@H](CO)O1)NCCc1ccccc1 do in these assays?
ERAP1 inh: -0.1; SIRT5 block: -0.7; CASP6 VEID inh: -1.9; FGF22 binding: 0.8

Results for COc1ccc(S(=O)(=O)NCC(=O)Nc2ccc(F)cc2)cc1 ?
ERAP1 inh: -0.3; SIRT5 block: 0.2; CASP6 VEID inh: 1.1; FGF22 binding: 0.1

How did C[C@@H]1CN([C@@H](C)CO)S(=O)(=O)c2ccc(-c3ccc(C#N)cc3)cc2O[C@@H]1CN(C)C(=O)CN(C)C do in these assays?
ERAP1 inh: 2.2; SIRT5 block: 1.7; CASP6 VEID inh: 2.5; FGF22 binding: 0.1

Results for CCCCn1c(NS(=O)(=O)c2ccccc2)c(S(=O)(=O)c2ccc(C)cc2)c2nc3ccccc3nc21 ?
ERAP1 inh: 1.2; SIRT5 block: 0.3; CASP6 VEID inh: 98.1*; FGF22 binding: 0.0

Results for CC(C)NC(=O)N(C)C[C@@H]1OCCCC[C@@H](C)Oc2ccc(NC(=O)CCCN(C)C)cc2C(=O)N([C@H](C)CO)C[C@H]1C ?
ERAP1 inh: -1.9; SIRT5 block: -0.8; CASP6 VEID inh: 7.8; FGF22 binding: 0.8

Results for C[C@@H]1CN([C@H](C)CO)C(=O)c2cc(NC(=O)CCC(F)(F)F)ccc2O[C@@H](C)CCCCO[C@@H]1CN(C)S(=O)(=O)c1cn(C)cn1 ?
ERAP1 inh: -1.6; SIRT5 block: -0.2; CASP6 VEID inh: -1.7; FGF22 binding: -0.3

Results for COc1cc(NC(=O)COC(=O)C=C(C)C)c(C)cc1[N+](=O)[O-] ?
ERAP1 inh: 7.9; SIRT5 block: 2.3; CASP6 VEID inh: -2.7; FGF22 binding: 43.8*

What do the screens show for `CC(C)NC(=O)Nc1ccc2c(c1)C(=O)N([C@@H](C)CO)C[C@@H](C)[C@@H](CN(C)S(=O)(=O)c1cccs1)OCCCC[C@H](C)O2`?
ERAP1 inh: 2.4; SIRT5 block: -1.1; CASP6 VEID inh: -0.9; FGF22 binding: -0.1

What do the screens show for `COc1ccc(NC(=O)N(C)C[C@H]2Oc3ccc(NC(=O)C4CC4)cc3CC(=O)N([C@H](C)CO)C[C@H]2C)cc1`?
SIRT5 block: -5.8*; FGF22 binding: 0.6
